The values below come from PubChem BioAssay.

Unmarked numbers belong to inactive results. The source made the active and inactive calls. Cut-off read from the data, not from the text of the source, unless noted: active = inhibition above about 30%; inactive = the rest.

The target in experiment [1] is Nuclear receptor coactivator 3 (Homo sapiens) (UniProt Q9Y6Q9). The experiment is described as follows: NCOA3 GAL4-fusion reporter inhibition – cell-based, luminescence, quadruplicate, confirmation (AID 588792;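 active = mean inhibition over 43.08%, the solvent-only control mean plus 3 SD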;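 note: 0% = DMSO treated cells and 100% = gossypol at 36 µM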). Conditions: HEK293 GAL4-SRC3 luciferase reporter, at 3.6 µM, active compounds read high. For orientation: Reporter assays use an easily measured gene product as a stand-in for the process of interest.

The test system of experiment [2] is transactivating tegument protein VP16 (Human herpesvirus 1), Gal4-VP16 luciferase reporter. Description: repression of VP16-driven luciferase reporter – cell-based, luminescence, high throughput, counter-screen for SRC3 inhibitor project (AID 588794). The note with it: mammalian cells, at 3.6 µM, active compounds read high.

Nuclear receptor coactivator 3 (Homo sapiens), sequence (Q9Y6Q9 whole entry, looked up, the tested form may be a part): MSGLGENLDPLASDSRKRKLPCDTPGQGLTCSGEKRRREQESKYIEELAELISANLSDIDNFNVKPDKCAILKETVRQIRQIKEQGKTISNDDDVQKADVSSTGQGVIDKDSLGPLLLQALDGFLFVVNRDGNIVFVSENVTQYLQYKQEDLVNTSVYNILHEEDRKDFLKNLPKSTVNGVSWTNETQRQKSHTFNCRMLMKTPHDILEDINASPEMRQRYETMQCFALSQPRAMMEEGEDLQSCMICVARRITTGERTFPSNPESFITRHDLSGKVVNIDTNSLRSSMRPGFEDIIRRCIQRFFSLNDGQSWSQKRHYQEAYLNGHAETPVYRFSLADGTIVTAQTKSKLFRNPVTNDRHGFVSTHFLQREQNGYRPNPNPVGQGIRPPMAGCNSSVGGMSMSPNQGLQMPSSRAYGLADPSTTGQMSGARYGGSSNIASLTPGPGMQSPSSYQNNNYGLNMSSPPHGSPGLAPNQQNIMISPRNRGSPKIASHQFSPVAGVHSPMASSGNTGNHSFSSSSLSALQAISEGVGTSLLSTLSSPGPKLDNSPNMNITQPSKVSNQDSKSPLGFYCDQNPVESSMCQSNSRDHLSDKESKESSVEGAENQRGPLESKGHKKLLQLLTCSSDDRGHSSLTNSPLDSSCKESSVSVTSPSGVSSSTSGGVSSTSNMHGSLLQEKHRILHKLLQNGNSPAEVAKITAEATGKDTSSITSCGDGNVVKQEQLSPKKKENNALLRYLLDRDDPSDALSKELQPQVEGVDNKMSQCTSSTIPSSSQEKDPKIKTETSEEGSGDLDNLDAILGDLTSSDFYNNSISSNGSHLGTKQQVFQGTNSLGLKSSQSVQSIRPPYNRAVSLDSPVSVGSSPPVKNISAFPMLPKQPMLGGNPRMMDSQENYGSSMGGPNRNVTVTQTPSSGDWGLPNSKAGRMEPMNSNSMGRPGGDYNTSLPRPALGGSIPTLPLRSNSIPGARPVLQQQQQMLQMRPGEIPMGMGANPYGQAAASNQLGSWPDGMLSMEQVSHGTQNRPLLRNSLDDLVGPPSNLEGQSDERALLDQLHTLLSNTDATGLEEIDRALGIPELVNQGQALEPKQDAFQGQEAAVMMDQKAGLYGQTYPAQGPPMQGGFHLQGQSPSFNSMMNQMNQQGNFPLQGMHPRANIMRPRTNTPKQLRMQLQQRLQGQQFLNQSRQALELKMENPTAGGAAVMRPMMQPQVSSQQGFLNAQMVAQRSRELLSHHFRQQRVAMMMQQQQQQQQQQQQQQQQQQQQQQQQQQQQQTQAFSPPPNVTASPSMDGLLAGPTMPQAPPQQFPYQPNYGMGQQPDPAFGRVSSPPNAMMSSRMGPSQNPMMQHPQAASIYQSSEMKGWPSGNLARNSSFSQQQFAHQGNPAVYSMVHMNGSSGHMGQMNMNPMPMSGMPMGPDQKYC

As usually defined, the inhibition is the drop in the measured response relative to a control, in per cent. For `O=C(/C=C/c1ccc([N+](=O)[O-])cc1)c1ccccc(=O)c1O`, the results for the inhibition in experiment [1] and in experiment [2] were 33% and 37.5% (active), respectively.
In the same order, the values of `CCCNc1nc(OC(C(F)(F)F)C(F)(F)F)nc(OC(C(F)(F)F)C(F)(F)F)n1` are 7.26% and -8.01%.
Regarding `Cn1nc(CC(=O)Nc2ccc(N3CCN(C(=O)OC(C)(C)C)CC3)cc2)c2ccccc2c1=O`, the inhibition in experiment [1] was 17.6%; in experiment [2], 42.2% (active).
On the same counts, the results for `CN1C/C(=C/c2cccnc2)C(=O)/C(=C/c2cccnc2)C1` are 23.5% and 54.1% (active).
On the same counts, the results for `O=C(NCCc1cn2ccccc2n1)c1cc(COc2ccc3ncccc3c2)on1` are -5.01% and 18.4%.
On the same counts, the results for `Cc1cccc(Nc2nc(-c3c(C)nc4ccccn34)cs2)c1` are 19.1% and 24.4%.
On to `C#CCN(C[C@@H]1[C@@H](OC(=O)NCc2ccccc2F)[C@@H](OC(=O)NCc2ccccc2F)Cn2c(=O)ccc(=O)n21)S(=O)(=O)c1ccc(C)cc1`, for which the results for the inhibition in experiment [1] and in experiment [2] were -2.92% and 24.2%, respectively.
On to `O=C(Nc1ccn(Cc2ccccc2F)n1)c1ccc(COc2ccccc2Cl)cc1`, for which the values for the inhibition in experiment [1] and in experiment [2] were 10.9% and 22.1%, respectively.
On the same counts, the results for `CCOc1cccc(-n2nnnc2-c2ccc(OC)cc2)c1` are 7.46% and 14.6%.
Turning to `O=C(c1ccccc1)N1CCN(Cc2c[nH]c3ccccc23)CC1`, the values for the inhibition in experiment [1] and in experiment [2] were 8.59% and -3.11%, respectively.
Take `CCOC(=O)C1=CCN(S(=O)(=O)c2ccc(C)cc2)C1c1cccc(Cl)c1` (stereo unspecified): the figures for the inhibition in experiment [1] and in experiment [2] were 15.1% and 6.03%, respectively.
For `C=CCc1cccc(/C=N/NC(=O)C[n+]2ccccc2)c1O`, the inhibition in experiment [1] was 24.3%; in experiment [2], 12.3%.
As to `Cc1ccc(/C=C/C(O)=C2/C(=O)N(C)C3(C)CC2c2ccccc2O3)cc1` (stereo unspecified), the inhibition is 20.3% in experiment [1] and 30.3% (active) in experiment [2].
As to `CCN(CC)c1ccc(Nc2nc(N3CCOCC3)c3ccccc3n2)cc1`, the inhibition in experiment [1] was 4.45%; in experiment [2] it was 20.2%.
On the same counts, the results for `CN(C)c1ccc(C=c2c3cc([N+](=O)[O-])ccc3n3c2cc(-c2ccccc2)[n+]3C)cc1` are 38.4% and 56.7% (active).
With `Cc1cccc(NC(=S)N(CCCN2CCOCC2)Cc2cn(C)c3ccccc23)c1`, the inhibition in experiment [1] was -2.78%; in experiment [2], -2.77%.
For the molecule `O=C(Nc1ncc(Cc2ccc(C(F)(F)F)cc2)s1)c1ccc(-c2cccc([N+](=O)[O-])c2)o1`, the inhibition was 0.3% in experiment [1] and 44.4% (active) in experiment [2].
On the same counts, the results for `Cc1ccccc1OCCNC(=O)c1ccccc1Sc1ccccc1C#N` are 6.19% and 1.44%.
In the same order, the values of `Cc1ccc(Cl)cc1N1CCN(C(c2ccc(C#N)cc2)c2nnnn2C2CCCC2)CC1` (stereo unspecified) are 1.29% and 22.5%.
For `CCSc1nsc(NC(=O)Nc2cccc(F)c2)n1`, the figures for the inhibition in experiment [1] and in experiment [2] were 13.2% and 15.4%, respectively.
In the same order, the values of `COc1cc(/C=C2/SC(=S)N(c3ccccc3)C2=O)ccc1Oc1nc(N2CCOCC2)nc(N2CCOCC2)n1` are 4.82% and -7.44%.
On the same counts, the results for `CCOc1c(Br)cc(CNC2CCCCCCC2)cc1OC` are -5.01% and -0.26%.
In the same order, the values of `Cc1nc(NCc2ccccn2)c2ccccc2n1` are -6.68% and 13.9%.
Turning to `Cc1ccc(NC(=O)C(=Cc2ccc(C(=O)O)cc2)C(=O)Nc2ccc(C)cc2C)c(C)c1`, the inhibition in experiment [1] was 32.6%; in experiment [2] it was 46% (active).
On the same counts, the results for `Cc1ccc(S(=O)(=O)N2C[C@H]3C(=O)C[C@@H](c4ccccc4)N(S(=O)(=O)c4ccc(C)cc4)[C@H]3C[C@H]2c2ccccc2F)cc1` are 6.96% and 2.52%.
On the same counts, the results for `FC(F)(F)c1cccc(Nc2cc(-c3ccccc3)nc3ncnn23)c1` are -2.25% and -0.93%.
On the same counts, the results for `CCOc1cc(C(=O)N2CCC(CC3CC(c4ccc(Cl)cc4)=NO3)(C(=O)NCC3CCCCC3)CC2)cc(OCC)c1OCC` (stereo unspecified) are 6.12% and 7.56%.
`Cc1ccc(F)cc1NC(=O)C1CCN(c2cnccn2)CC1`: the inhibition in experiment [1] is -9.49%; in experiment [2], -3.26%.
`CCc1cccc(CC)c1NC(=O)CSc1nc2ccc(N3C(=O)C4C(C3=O)[C@H]3C=C[C@@H]4C3)cc2s1` (stereo partly specified): the figures for the inhibition in experiment [1] and in experiment [2] were 1.87% and 10.2%, respectively.
In the same order, the values of `CCN(CC)S(=O)(=O)c1cccc(NC(=O)C2SC(=Nc3ccc(C)cc3C)C(C(=O)NC(C)COC)=C2N)c1` (stereo unspecified) are 6.35% and 5.31%.
On the same counts, the results for `COC(=O)COc1cccc(NC(=O)c2cccs2)c1` are -1.66% and -12.7%.
As for `C=CC[C@@H](CC(=O)NCCO)C(=O)NC[C@H](OC(=O)[C@@H](CC=C)Cc1ccc(F)cc1)c1ccccc1`, the inhibition in experiment [1] was 16.2%; in experiment [2], 2.08%.
In the same order, the values of `COc1ccc(S(=O)(=O)Nc2cc([N+](=O)[O-])ccc2OC)cc1` are -7.49% and 2.4%.
On the same counts, the results for `CCN1C/C(=C/c2ccc(N3CCOCC3)cc2)C(=O)/C(=C/c2ccc(N3CCOCC3)cc2)C1` are 40.8% and 22.6%.
In the same order, the values of `O=C(COc1ccc(Cl)cc1)Nc1ccc(C(=O)NCc2cccnc2)cc1` are 55.6% (active) and -24.6%.
Take `Cc1nc(SCC(=O)NNC(=O)c2ccc(F)cc2)c2ccccc2n1`: the results for the inhibition in experiment [1] and in experiment [2] were -5.28% and -10.9%, respectively.
For `COc1ccc(C(=O)Nc2nc(-c3ccccn3)cs2)cc1S(=O)(=O)N1CCOCC1`, the results for the inhibition in experiment [1] and in experiment [2] were 18.3% and -11.1%, respectively.
On the same counts, the results for `COC(=O)c1ccc(S(=O)(=O)NCc2ccc(S(N)(=O)=O)cc2)o1` are -5.84% and -6.55%.
